Drawing on PubChem BioAssay, this text covers composite z-score and z-score for five molecules.

Calls of active or inactive are those of the source.

Test [1] can be described thus: small molecules captured by biotinylated probe aFSTL3 – biochemical, small-molecule microarray, fluorescence 635/667, stem cell growth factor project, primary screen (AID 1064).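 Further: measures binding of the biotinylated anti-FSTL3 antibody to printed compounds.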 Particulars: higher = more signal.
The nature of test [2]: binders from COS7 lysate, DM2A8 probe, primary screen, torsin A project, cell lysate, small-molecule microarray, fluorescence 635/667 (AID 1065). Particulars: higher = more signal, COS7 lysate expressing mutant human TOR1A.
Test [3] is described as follows: small molecules captured by biotinylated probe aFGF2 – biochemical, small-molecule microarray, fluorescence 635/667, stem cell growth factor project, primary screen (AID 1067).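 Further: measures binding of biotinylated aFGF2 protein to printed compounds on slides; z-score merges feature fluorescence and signal-to-noise across triplicate slides.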 Conditions: higher = more signal.
The nature of test [4]: small molecules captured by biotinylated probe aFGF10 – biochemical, small-molecule microarray, fluorescence 635/667, stem cell growth factor project, primary screen (AID 1071).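 Further: score merges 667 nm spot intensity and signal to noise from triplicate slides.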 Conditions: higher = more signal.
In test [5] the target is Neurogenic locus notch homolog protein 2 (Homo sapiens) (UniProt Q04721). Put plainly: small molecules binding Notch2 protein – biochemical, small-molecule microarray, 635 nm fluorescence, stem cell growth factors, primary screen (AID 1073). Particulars: higher = more signal.
Test [6] has as its target Pro-neuregulin-1, membrane-bound isoform (Homo sapiens) (UniProt Q02297). Description: small molecules binding neuregulin-1 protein – biochemical, small-molecule microarray, fluorescence 635/667, psychiatric disease protein project, primary screen (AID 1075).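 Further: score combines 667 nm spot fluorescence with signal to noise.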 Conditions: NRG1 binding, 635 nm fluorescence, higher = more signal.
Test [7] deals with Neuregulin-1 EGF-like domain. Description: small molecules binding NRG1 EGF domain – biochemical, small-molecule microarray, 635 nm fluorescence, primary screen (AID 1081).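 Further: binding of the protein to compounds printed on small-molecule microarray slides.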 Conditions: higher = more signal.
Test [8] can be described thus: FRG1 expression reporter modulators in myotubes – cell-based, C2C12 myotubes, firefly/Renilla luciferase, luminescence, FRG1 inhibition for FSHD, primary screen (AID 1084). Conditions: FRG1 promoter luciferase, higher = more signal, called active from +8 up or from −8 down.
A short description of test [9]: small molecules captured by biotinylated probe aFST – biochemical, small-molecule microarray, fluorescence 635/667, stem cell growth factor project, primary screen (AID 1086).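 Further: score merges 667 nm fluorescence with signal-to-noise of each printed compound spot.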 Particulars: higher = more signal.
Test [10] in a line: binders of probe aHhip on microarray, primary screen, stem cell growth factor project, biochemical, small-molecule microarray, fluorescence 635/667 (AID 1087).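 Further: score merges spot fluorescence at 667nm with spot signal to noise ratio.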 Conditions: higher = more signal.
Test [11] concerns PRMT1 (protein arginine N-methyltransferase 1). Description: small molecules binding arginine methyltransferase PRMT1 – biochemical, small-molecule microarray, 635 nm fluorescence, primary screen (AID 1088).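 Further: binding of Prmt1 protein to compounds spotted on small-molecule microarray slides.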 Particulars: higher = more signal.
Test [12] in a line: growth effects on S. cerevisiae YJM789 – YJM789 clinical isolate, OD600, 24 h, basal, primary screen (AID 1089).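 Further: growth of clinical yeast isolate S. cerevisiae YJM 789 seeded 1000 cells per well; test concentration not given here.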 Particulars: higher = more signal, called active from +8 up or from −8 down.
A short description of test [13]: S. pombe growth modifiers, basal conditions – strain 972, OD600, 24 h, no modulator, primary screen (AID 1090).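 Further: basal condition with compound alone and no growth modifier present; test concentration not given here.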 Particulars: S. pombe 972 growth, higher = more signal, called active from +8 up or from −8 down.
The nature of test [14]: budding yeast growth modifiers under rapamycin – strain BY4716, OD600, 96 h, primary screen (AID 1091). Further: test concentration not given here. Conditions: S. cerevisiae BY4716 + rapamycin, higher = more signal, called active from +8 up or from −8 down.
The target in test [15] is Torsin-1A-interacting protein 2 (Homo sapiens) (UniProt Q8NFQ8). Description: small molecules binding lysate-expressed LULL1 – cell lysate, human LULL1 lysate, 635/667 nm fluorescence, primary screen (AID 1092).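 Further: probe is lysate of COS7 cells overexpressing human LULL1; score merges per-feature 667 nm fluorescence with signal-to-noise.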 Particulars: small-molecule microarray, hLULL1 lysate binding, 635 nm fluorescence; higher = more signal.
Test [16] can be described thus: optical density change of DRC41 E. coli – strain DRC41, OD650, 24 h, E. coli filamentation project, primary screen (AID 1093).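 Further: MC1000 strain lacking acrAB efflux and sulA so SOS filamentation is blocked; test concentration not given here.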 Conditions: E. coli DRC41 growth, higher = more signal, called active from +8 up or from −8 down.
Test [17] in a line: probe aLefty2 binding to arrayed compounds – biochemical, biotinylated probe, 635/667 nm fluorescence, primary screen (AID 1094).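 Further: score merges spot fluorescence near 667 nm with spot signal-to-noise ratio.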 Conditions: small-molecule microarray, higher = more signal.
In test [18] the test system is Noggin (protein binding on small-molecule microarray). Description: small molecules binding Noggin protein – biochemical, 635/667 nm fluorescence, primary screen (AID 1095).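 Further: score merges 667 nm feature fluorescence with signal to noise over triplicate slides.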 Conditions: 635 nm fluorescence, higher = more signal.
Test [19] deals with Neurogenic locus notch homolog protein 3 (Homo sapiens) (UniProt Q9UM47). Put plainly: small molecules binding NOTCH3 protein – biochemical, 635/667 nm fluorescence, primary screen (AID 1096). Conditions: small-molecule microarray, 635 nm fluorescence, higher = more signal.
Test [20] in a line: probe aEGFR binding to arrayed compounds – biochemical, biotinylated probe, 635/667 nm fluorescence, primary screen (AID 1097).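 Further: probe is a biotinylated anti-EGFR antibody binding compounds printed on slides; score combines fluorescence near 667 nm and signal to noise of each spot.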 Particulars: small-molecule microarray, higher = more signal.

Torsin-1A-interacting protein 2 (Homo sapiens), sequence (Q8NFQ8 whole entry, looked up): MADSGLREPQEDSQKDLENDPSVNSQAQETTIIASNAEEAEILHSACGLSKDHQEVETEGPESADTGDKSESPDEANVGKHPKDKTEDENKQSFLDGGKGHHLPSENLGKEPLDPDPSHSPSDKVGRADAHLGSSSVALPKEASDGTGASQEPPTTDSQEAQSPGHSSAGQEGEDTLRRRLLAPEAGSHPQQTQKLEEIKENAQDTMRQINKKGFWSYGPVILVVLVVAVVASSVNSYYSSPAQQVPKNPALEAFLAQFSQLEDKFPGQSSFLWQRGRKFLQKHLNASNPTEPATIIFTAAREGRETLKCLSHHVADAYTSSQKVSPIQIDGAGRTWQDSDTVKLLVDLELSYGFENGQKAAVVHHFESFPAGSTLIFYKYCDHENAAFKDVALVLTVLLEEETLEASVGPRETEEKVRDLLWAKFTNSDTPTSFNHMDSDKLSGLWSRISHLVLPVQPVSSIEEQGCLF
Neurogenic locus notch homolog protein 3 (Homo sapiens), sequence (Q9UM47 whole entry, looked up): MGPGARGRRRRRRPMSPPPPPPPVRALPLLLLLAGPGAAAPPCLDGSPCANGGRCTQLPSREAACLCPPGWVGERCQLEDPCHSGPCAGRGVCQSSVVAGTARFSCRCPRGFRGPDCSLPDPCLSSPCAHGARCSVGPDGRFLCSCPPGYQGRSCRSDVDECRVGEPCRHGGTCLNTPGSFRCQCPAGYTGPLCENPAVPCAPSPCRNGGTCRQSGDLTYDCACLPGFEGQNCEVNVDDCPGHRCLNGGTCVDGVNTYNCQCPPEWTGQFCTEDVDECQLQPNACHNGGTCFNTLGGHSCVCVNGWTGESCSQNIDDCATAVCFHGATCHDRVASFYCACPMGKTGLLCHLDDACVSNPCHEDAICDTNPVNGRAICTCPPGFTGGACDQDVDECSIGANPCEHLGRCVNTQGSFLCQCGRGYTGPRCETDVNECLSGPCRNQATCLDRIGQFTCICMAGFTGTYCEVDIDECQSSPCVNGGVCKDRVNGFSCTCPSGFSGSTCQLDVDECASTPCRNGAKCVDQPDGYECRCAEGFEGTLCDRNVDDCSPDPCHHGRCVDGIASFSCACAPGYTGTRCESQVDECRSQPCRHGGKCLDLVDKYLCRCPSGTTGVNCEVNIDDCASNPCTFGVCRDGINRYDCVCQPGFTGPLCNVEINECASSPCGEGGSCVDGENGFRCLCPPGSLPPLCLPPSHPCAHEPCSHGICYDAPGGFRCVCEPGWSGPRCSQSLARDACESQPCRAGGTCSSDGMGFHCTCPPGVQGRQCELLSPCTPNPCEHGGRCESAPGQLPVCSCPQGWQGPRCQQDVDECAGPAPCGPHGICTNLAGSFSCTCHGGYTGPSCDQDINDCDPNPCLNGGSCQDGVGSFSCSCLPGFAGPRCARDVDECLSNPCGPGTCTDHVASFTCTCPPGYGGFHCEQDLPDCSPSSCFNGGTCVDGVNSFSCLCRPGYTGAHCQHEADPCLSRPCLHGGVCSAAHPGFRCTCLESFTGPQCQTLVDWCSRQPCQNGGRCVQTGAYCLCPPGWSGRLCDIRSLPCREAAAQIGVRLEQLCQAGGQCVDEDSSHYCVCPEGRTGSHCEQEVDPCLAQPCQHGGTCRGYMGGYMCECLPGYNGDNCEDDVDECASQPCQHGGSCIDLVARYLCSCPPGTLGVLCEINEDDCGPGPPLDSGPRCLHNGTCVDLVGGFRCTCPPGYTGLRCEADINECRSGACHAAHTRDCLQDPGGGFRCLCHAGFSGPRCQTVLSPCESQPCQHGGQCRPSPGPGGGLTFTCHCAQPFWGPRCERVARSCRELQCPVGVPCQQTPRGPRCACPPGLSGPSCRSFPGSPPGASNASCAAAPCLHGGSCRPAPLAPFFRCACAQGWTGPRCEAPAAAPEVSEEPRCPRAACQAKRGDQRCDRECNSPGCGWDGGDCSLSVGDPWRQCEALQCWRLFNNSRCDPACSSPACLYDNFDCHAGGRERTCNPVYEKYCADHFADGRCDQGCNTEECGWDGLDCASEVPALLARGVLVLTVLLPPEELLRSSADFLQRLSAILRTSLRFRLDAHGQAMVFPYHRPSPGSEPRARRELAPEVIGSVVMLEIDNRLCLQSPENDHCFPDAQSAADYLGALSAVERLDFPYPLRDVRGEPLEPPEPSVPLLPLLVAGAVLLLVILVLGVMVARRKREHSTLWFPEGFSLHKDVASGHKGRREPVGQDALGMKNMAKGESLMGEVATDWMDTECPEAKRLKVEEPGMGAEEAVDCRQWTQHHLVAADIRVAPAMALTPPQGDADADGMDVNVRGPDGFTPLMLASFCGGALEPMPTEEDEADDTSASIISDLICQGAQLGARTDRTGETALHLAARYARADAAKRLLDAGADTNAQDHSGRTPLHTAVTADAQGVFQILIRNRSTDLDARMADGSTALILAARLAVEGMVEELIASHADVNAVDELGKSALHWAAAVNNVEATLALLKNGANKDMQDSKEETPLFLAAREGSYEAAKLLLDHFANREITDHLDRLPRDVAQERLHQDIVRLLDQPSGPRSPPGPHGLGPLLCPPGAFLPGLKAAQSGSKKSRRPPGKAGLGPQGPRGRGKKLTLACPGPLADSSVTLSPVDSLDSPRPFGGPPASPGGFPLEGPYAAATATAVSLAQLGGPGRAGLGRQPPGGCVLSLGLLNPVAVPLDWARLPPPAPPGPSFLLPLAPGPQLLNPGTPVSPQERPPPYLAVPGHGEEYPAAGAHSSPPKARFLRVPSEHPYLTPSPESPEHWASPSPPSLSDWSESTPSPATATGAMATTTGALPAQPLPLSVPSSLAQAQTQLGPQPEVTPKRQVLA
Pro-neuregulin-1, membrane-bound isoform (Homo sapiens), sequence (Q02297 whole entry, looked up, the tested form may be a part, canonical isoform): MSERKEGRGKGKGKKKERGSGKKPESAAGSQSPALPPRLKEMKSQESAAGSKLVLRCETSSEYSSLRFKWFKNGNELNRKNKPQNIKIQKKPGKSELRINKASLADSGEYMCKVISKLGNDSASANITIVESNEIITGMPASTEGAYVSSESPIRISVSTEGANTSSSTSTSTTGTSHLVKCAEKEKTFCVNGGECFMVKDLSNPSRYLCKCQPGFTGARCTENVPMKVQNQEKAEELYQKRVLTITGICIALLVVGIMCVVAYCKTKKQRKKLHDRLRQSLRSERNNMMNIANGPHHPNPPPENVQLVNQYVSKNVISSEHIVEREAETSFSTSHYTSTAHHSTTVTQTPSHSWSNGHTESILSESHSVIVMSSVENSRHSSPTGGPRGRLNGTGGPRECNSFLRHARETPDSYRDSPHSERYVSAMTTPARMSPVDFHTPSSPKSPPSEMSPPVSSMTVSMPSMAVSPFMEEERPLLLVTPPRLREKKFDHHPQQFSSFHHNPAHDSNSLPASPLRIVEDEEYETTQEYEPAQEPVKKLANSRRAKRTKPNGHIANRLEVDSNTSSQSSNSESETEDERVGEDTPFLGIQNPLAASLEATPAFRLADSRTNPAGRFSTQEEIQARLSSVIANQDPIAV

In the case of `O=C(NCCN1CCOCC1)[C@@H]1c2ccccc2C(=O)N(Cc2cc(C(F)(F)F)cc(C(F)(F)F)c2)[C@H]1c1ccc(CO)cc1`, the composite z-score in test [1] was 0.284; in test [2], 0.183; in test [3], -0.116; in test [4], -0.214; in test [5] it was -1.28; in [6] it was 1.27. Besides, the composite z-score was 1.25 in test [7]; 0.0794 in test [9]; -0.0994 in test [10]; 1.56 in test [11]; 2.37 in test [15]; -0.0856 in test [17]. For the same molecule, the composite z-score was -0.901 in test [18], -0.578 in [19] and -0.0744 in test [20]. The z-score was 0.0006 (inactive) in test [8]; 0.764 (inactive) in test [12]; -0.091 (inactive) in test [13]; 0.0371 (inactive) in test [14]; 0.339 (inactive) in test [16].
In the case of `C=CCC(OC(C)=O)[C@@H]1[C@@H](N(Cc2ccc(-c3ccccc3)cc2)C(=O)Cc2ccc(F)cc2)c2cc(OCCCO)ccc2N1C(=O)c1ccc2ccccc2c1` (stereo not given in full), the composite z-score in [1] was -0.313; in test [2], 0.273; in [3] it was -0.0222; in [4], -0.0326; in [5], 0.166; in test [6] it was -0.158. In addition, the composite z-score in test [7] was -0.31; in test [9] it was 0.0263; in test [10], -0.226; in [11], 0.688; in [15] it was 0.437; in test [17], 0.0002. Besides, the composite z-score in [18] is 0.289; in test [19], 0.147; in test [20], -0.109. The z-score is 0.375 (inactive) in [8]; 0.245 (inactive) in test [12]; 0.135 (inactive) in test [13]; 0.14 (inactive) in test [14]; 0.0919 (inactive) in [16].
Take `CN1C(=O)C2C=CC(C(O)c3c(F)cccc3Cl)N(NC(=O)OC(C)(C)C)C2C1=O` (stereo not given): the composite z-score in [1] amounted to 0.171; in test [2], 0.233; in [3] it was 0.0111; in test [4], 1.11; in test [5] it was 1.23; in test [6], 1.49. Also, the composite z-score in [7] turned out to be 1.3; in [9] it was 0.888; in test [10], 0.0623; in [11] it was 1.3; in [15] it was 3.45; in test [17], 0.18. Besides, the composite z-score is -0.388 in test [18], 0.686 in test [19] and 0.0675 in [20]. Further, the z-score was 0.636 (inactive) in [8]; -0.143 (inactive) in [12]; 0.415 (inactive) in test [13]; 0.635 (inactive) in test [14]; -0.597 (inactive) in test [16].
Consider `COC(=O)[C@@]1(Cc2ccccc2)[C@H]2c3cc(C(=O)N4CCCC4)n(Cc4ccc(O)c(OC)c4)c3C[C@H]2CN1C(=O)c1ccccc1`, for which the composite z-score is 0.528 in test [1]; -0.162 in [2]; 0.185 in test [3]; 0.0854 in test [4]; 1.53 in [5]; 1.66 in test [6]. The composite z-score was 1.39 in test [7]; 1.04 in test [9]; 0.651 in test [10]; -0.358 in test [11]; 3.43 in test [15]; 0.641 in test [17]. In addition, the composite z-score is -0.786 in [18], 0.79 in test [19] and 0.249 in test [20]. Besides, the z-score in [8] is -0.433 (inactive); in test [12] it was 1.21 (inactive); in test [13], 0.943 (inactive); in [14], 2.06 (inactive); in test [16], -0.667 (inactive).
In the case of `O=C(O)[C@H]1C[C@H]2C(=O)N3CCC[C@H]3C(=O)N2[C@H]1c1ccc(O)cc1`, the composite z-score is 1.22 in test [1]; -0.104 in test [2]; -0.195 in [3]; -0.929 in test [4]; -2.12 in test [5]; -0.0857 in test [6]. Further, the composite z-score in test [7] was 0.804; in test [9] it was -0.834; in test [10], 0.147; in [11], -0.57; in [15], 0.631; in test [17] it was 0.0212. Further, the composite z-score in test [18] is -0.571; in test [19], -1.23; in test [20] it was -0.268. Also, the z-score is -0.305 (inactive) in [8]; 0.428 (inactive) in test [12]; -0.613 (inactive) in [13]; 0.333 (inactive) in [14]; 0.863 (inactive) in test [16].
